Here are results for 92 molecules from PubChem BioAssay AID2314 (National Center for Advancing Translational Sciences (NCATS), 2010).

Where “and” joins values, the source holds several entries; their conditions need not be identical. Identical values can stand only once. The whole screen tested about 300,000 compounds, of which about 37,000 (12%) were called active. What follows is part of a selection rich in actives, with near analogues and random picks from the rest. Values without a mark were called inactive. Rule as the data show it: active = max response mostly above about 13% (no sharp cut-off); inactive = mostly below about 14%.

This assay in a line: Cycloheximide Counterscreen for Small Molecule Inhibitors of Shiga Toxin. Also: read at 38.3 µM for the half of the compounds with a filed dose; 0% is about no effect. The note with it: cell reporter, cycloheximide protein synthesis inhibition counterscreen; hits give high values.
`CN(Cc1cccs1)C(=O)Cc1c[nH]c2ccccc12`: the max response was 18.3% (active). Turning to `Cc1ccc(NC(=S)NCCc2ccc(Cl)cc2)c(C)c1`, the max response is 13.7% (active). `Nc1nc(Nc2ccccc2)nc(NCCO)c1[N+](=O)[O-]`: the max response was 0.849%. Then `COc1ccc(CNc2cc(C)cc(C)c2)cc1OC`, with -1.54%; and `N#Cc1ccc(CSc2nnc(-c3ccccn3)n2-c2ccc(Cl)cc2)cc1`, with -3.26%.

Regarding `CCN(C(=O)CSc1nnc(-c2ccncc2)o1)c1ccccc1`, the max response is -2.4%. Then `Cc1ccc(C(C)C)cc1OCC(=O)Nc1ccccc1N1CCCC1`, with -0.789%; and `O=C(/C=C/c1ccco1)Nc1ccc(Oc2ccccc2)cc1`, with 37.9% (active).

As to `O=C(O)c1ccc(/C=N/Nc2nc(N3CCCCC3)nc(N3CCCCC3)n2)cc1`, the max response was -2.21%. The result for `Cc1cc(C)cc(NC(=S)NCc2ccc(F)cc2)c1` reads -3.19%; that for `CCN(CC)c1ccc(NC(=O)CCc2nnc3ccc(N4CCCCC4)nn23)c(C)c1`, -1.8%; that for `c1ccc(-c2nccc(-c3ccc(-n4cnc5ccccc54)cc3)n2)nc1`, -1.84%. The result for `CCOC(=O)c1csc(CCNC(=O)c2oc3c(Cl)cc(C)cc3c2C)n1` reads 29.8% (active); that for `CC1CC(C)CN(CCC(=O)Nc2ccc3c(c2)CCC3)C1` (configuration not stated), -6.42%. The result for `CC#CC[N+](C)(C)CCCCCC` reads 0.922%; that for `COc1ccc(/C(O)=C2/C(=O)C(=O)N(CCCN(C)C)C2c2ccccc2)cc1OC` (configuration not stated), 5.45%; that for `CC(C)C(=O)Nc1cccc(C(=O)Nc2ccc3c(c2)OCO3)c1`, 58.7% (active). `O=C(NCCCn1ccnc1)c1cc(Br)c(Br)s1`: the max response was -0.73%. Then `CCN1/C(=C/C(=S)Nc2ccccc2)Sc2ccccc21`, with 44.5% (active); and `Cc1nc(N2CCCCC2)sc1C=O`, with -2.42%; and `COc1cccc(CNC(=O)c2cccnc2Sc2ccc(Cl)cc2)c1`, with 0.861%. With `COC(=O)C(=Nc1ccccc1)/C(C(=O)C(=O)N(C)c1ccccc1)=C(\O)c1ccc(Cl)cc1`, the max response is 23.6% (active).

In the case of `CCOC(=O)Cc1ncccc1C(=O)Nc1ccc(OC)cc1`, the max response is -1.69%. The result for `COc1cc(/C=N/NC(=O)c2cccnc2)ccc1OC(=O)c1cccc(Br)c1` reads -6.4%; that for `CCOC(=O)c1sc(=NC(=O)/C=C/c2cccs2)n(C)c1C`, 45% (active); that for `O=C(COc1nsnc1N1CCOCC1)Nc1ccccc1Cl`, 8.06%. Then `CC(C)[C@H](NC(=O)N1CCn2c1nc1ccccc12)C(=O)NCc1ccc2c(c1)OCO2`, with 7.58%; and `COC(=O)C1=C(C)N(C)C(=O)NC1c1ccc([N+](=O)[O-])o1` (configuration not stated), with -2.81%. The result for `CC(=O)Nc1c2c(nn1-c1cccc(C)c1)CSC2` reads 8.26%; that for `CCc1cc2cc(OC)ccc2nc1SCC(=O)Nc1cc(OC)c(OC)cc1C(=O)O`, -1.72%; that for `CCC1S/C(=N/N=C/c2ccco2)NC1=O` (configuration not stated), 0.781%.

For `CC(=O)c1ccc(NC(=O)Nc2ccc([N+](=O)[O-])cc2C)cc1`, the max response was -0.717%.

For the molecule `O=C(Nc1ccc(Br)cc1)c1cccc(NC(=O)C2C3CC4OC(=O)C2C4C3)c1` (configuration not stated), the max response is 14%. Then `CC(C)(C)c1ccc(/C=C/C(=O)NCCCn2ccnc2)cc1`, with -3.02%; and `O=S(=O)(NCc1cccnc1)c1ccc(Br)s1`, with -6.09%. Consider `O=C(COC(=O)c1cccs1)NCc1cccs1`, for which the max response was 16.3% (active).

`CN(C)CCCn1c(SCc2ccc(Cl)cc2)nnc1-c1ccncc1`: the max response is -2.48%. Then `CCOC(=O)C1(Cc2cccc(OC)c2)CCCN(C(=O)CCSC)C1` (configuration not stated), with 28.4% (active); and `Cc1ccc(-c2cc(=O)c3ccc(Cl)cc3[nH]2)cc1`, with -0.873% and 14.9%; and `CCCOc1ccc(CNC(=O)C2CCN(c3nn4c(=O)cc(C)nc4s3)CC2)cc1`, with -3.96%. Then `O=C(NCCN1CCOCC1)c1c(F)c(F)c(F)c(F)c1F`, with -3.15%; and `COCC1CCN(C(=O)C2CCC(=O)N(CC3CCCCC3)C2)CC1` (configuration not stated), with -2.01%; and `O=C(NC(Cc1ccccc1)C(=O)O)/C(=C\c1ccccc1)NC(=O)c1ccco1` (configuration not stated), with -3.05%. The result for `O=C(CC1Nc2ccccc2NC1=O)Nc1ccccc1NC(=O)CC1Nc2ccccc2NC1=O` (configuration not stated) reads 34.5% (active).

For `Cc1csc(NC(=O)CSc2ccc(-c3ccc(F)cc3)nn2)n1`, the max response was -6.44%.

On to `CC(NC(=O)c1cc2cc(Cl)ccc2oc1=N)c1ccccc1` (configuration not stated), for which the max response is -1.94%. Regarding `Cc1cc(C)c2c(Cn3ccnc3)cc(=O)oc2c1`, the max response is -3.34%. In the case of `O=C(c1cccs1)N1CCN(C(=O)N2CCOCC2)CC1`, the max response was -2.36%.

Take `O=C1CCCCC1C(=O)c1ccccc1` (configuration not stated): the max response is 12.6%.

As to `COc1ccc(-c2csc(NC(=O)COC(=O)Cc3ccc(Cl)cc3Cl)n2)cc1`, the max response is 45.1% (active). As for `Cc1cc(=O)n2[nH]c(-c3sccc3-n3c(C)ccc3C)cc2n1`, the max response was 5.31%.

On to `CCCn1c(C(O)c2cc(OC)ccc2OC)nc2ccccc21` (configuration not stated), for which the max response was -2.36%.

In the case of `CC1=C(C(=O)OC(C)(C)C)C(c2ccc(Br)cc2)NC(=O)N1CCCC(=O)O` (configuration not stated), the max response is -2.28%.

For `CC(C)C[C@H](NC(=O)C1CC(=O)N(c2ccc3c(c2)OCCO3)C1)C(=O)NC1CCCC1` (some centres not stated), the max response was 6.36%. For the molecule `COCc1cc(=O)[nH]c(SC)n1`, the max response is -3.39%. Then `O=C(NN1C(=O)C2C(C1=O)C1C=CC2C12CC2)c1ccccc1Cl` (configuration not stated), with 0.62%.

Take `CC(C)c1nc2cc(C(=O)NC(C)c3cnn(C)c3)ccc2o1` (configuration not stated): the max response is 16.9% (active). As for `CCOC(=O)C(=O)Nc1nc(-c2ccccc2)c(CC)s1`, the max response was -3.08%.

As for `COc1cc(OC)c(OC)cc1/C=N/Nc1ncnc2c1[nH]c1ccc(C)cc12`, the max response was -3.15%. Then `COc1cccc(CN(C)CC2CCCN(CCc3ccc(Cl)cc3)C2)c1OC` (configuration not stated), with -1.16%; and `CCC1CCCCN1C(=S)Nc1ccc(SC(F)F)cc1` (configuration not stated), with 1.07%. In the case of `O=S(=O)(NCCCCCCNS(=O)(=O)c1c(F)cccc1F)c1ccc2c(c1)OCCO2`, the max response is -6.04%. Then `CNC(=O)c1ccsc1NC(=O)c1ccc(S(=O)(=O)N2CCc3ccccc32)cc1`, with -2.6%; and `CCc1nc2ccccc2c(C(=O)OC2CCCCC2=O)c1C` (configuration not stated), with 8.91%; and `COc1cccc(-c2cc(C(=O)N/N=C/c3ccc(OC)c(COC(C)=O)c3)c3ccccc3n2)c1`, with 2.97%. The result for `Cc1ccc(CNCc2ccc3c(c2)OCO3)c(C)c1` reads 0.612%; that for `O=C(CS(=O)(=O)c1cn(Cc2ccc(Cl)cc2)c2ccccc12)N1CCOCC1`, -4.25%. Then `COc1ccc(-c2nn(-c3ccccc3)cc2/C=C\C(=O)N2CCOCC2)cc1[N+](=O)[O-]`, with -1.53%; and `O=C(NCCOc1ccccc1F)Nc1ccc(Br)cc1`, with 41.8% (active). As to `COc1ccc(CC(=O)NCC(=O)N/N=C/c2cc(Br)ccc2OC)cc1`, the max response is -1.85%. On to `CCS(=O)(=O)Nc1ccc(C2=NN(C(C)=O)C(c3cccs3)C2)cc1` (configuration not stated), for which the max response is 16%. The result for `OC(CNCc1ccc(Cl)c(Cl)c1)c1ccccc1` (configuration not stated) reads 9.74%; that for `C=CCn1c(=S)[nH]c2scc(-c3ccco3)c2c1=O`, -1.66%; that for `COc1ccc(C(=O)NC(C)CCc2ccccc2)c(OC)c1` (configuration not stated), 25.4% (active). Then `Cc1nnc(SCC(=O)Nc2ccc(S(=O)(=O)Nc3ccc(Cl)nn3)cc2)s1`, with -1.1%; and `O=C(NCc1cccnc1)c1cccc(-c2cc3ccccc3oc2=O)c1`, with 12.9%. Then `Cc1ccsc1-c1cc(C(=O)O)c2c(ccc3ccccc32)n1`, with 16.2%; and `N#C/C=C1\Sc2ccccc2C(=O)N1CC(=O)N1CCN(S(=O)(=O)c2ccccc2)CC1`, with 27.7% (active); and `O=C1NC(=O)C(c2ccc(Cl)cc2)N1` (configuration not stated), with -2.12%. `Oc1ccc(-c2[nH]ncc2-c2nc3ccccc3s2)c(O)c1`: the max response is 10.7%. In the case of `NC(=O)COc1ccc(C23CC4CC(CC(C4)C2)C3)cc1`, the max response is 32.3% (active). Regarding `CN1C(=O)C(CC(=O)Nc2ccccc2)S/C1=N/c1nccs1` (configuration not stated), the max response was -0.83%. Take `Nc1nnc(SCC(=O)Nc2ccc3nc(SCC(=O)Nc4ccccc4)sc3c2)s1`: the max response was 33.9% (active). Then `O=C(NC1=NCCS1)c1ccc(Cl)s1`, with 66.8% (active); and `COc1ccc(C(=O)Nc2ccc(F)cc2F)cc1`, with 28.7%. Then `CSc1ncc(Cl)c(C(=O)Nc2cc(C)ccc2C)n1`, with 7.29%; and `COc1cc(S(=O)(=O)Nc2ncn[nH]2)ccc1Cl`, with -1.79%. Then `CC1CCc2sc(C(=O)N/N=C/C3CCCCC3)cc2C1` (configuration not stated), with 8.2%; and `CCc1ccc2ncc(C(=O)c3ccccc3)c(N3CCOCC3)c2c1`, with 2.65%. Consider `COc1ccc(C2NC(=O)c3ccccc3N2)cc1` (configuration not stated), for which the max response is 19.8% (active). Then `COc1ccc2c3c(c(=O)oc2c1)C1O[C@](CCCCN2C(=O)c4ccccc4C2=O)(Cc2c1ccc1ccccc21)O3`, with -1.56%; and `COc1cccc(C(C(=O)NC2CCCC2)N(C(=O)c2ccco2)c2cccc(C(C)=O)c2)c1OC` (configuration not stated), with 3.33%.
